# PubChem BioAssay AID651642 (Sanford-Burnham Center for Chemical Genomics, 2012)
# The source made the active and inactive calls.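 Rule for the calls: active = average half-effect concentration of 10 µM or less in every one of the four cell panels; inactive = the rest.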
# System: H9c2
# Experiment: cardiomyocyte survival under oxidative or metabolic stress – cell-based, panel, H9c2 and HL-1, H2O2, 2-deoxyglucose, ATP luminescence, SAR follow-up (AID 651642)
# Details: H9c2/HL-1 cardiomyocyte H2O2 oxidative damage, mean of runs, with H2O2
row,SMILES,outcome
1,COc1cc(-c2cc(C(=O)Nc3cccc(C(C)=O)c3)c3cc(F)ccc3n2)cc(OC)c1OC,active
2,COc1cc(-c2cc(C(=O)NCC(=O)Nc3ccc(C(C)=O)cc3)c3cc(F)ccc3n2)cc(OC)c1OC,inactive
3,COc1ccc2c(c1OC)C(=O)N1c3ccccc3C(=O)N(Cc3cccc(F)c3)C21 (stereo not drawn),inactive
4,COc1ccc2c(c1OC)C(=O)N1c3ccccc3C(=O)N(Cc3ccccn3)C21 (stereo not drawn),inactive
5,CCOC(=O)c1cccc(NC(=O)c2cc(-c3cc(OC)c(OC)c(OC)c3)nc3ccc(F)cc23)c1,inactive
6,COc1cc(-c2cc(C(=O)NCC(=O)O)c3ccccc3n2)cc(OC)c1OC,inactive
7,CCOC(=O)c1cccc(NC(=O)CNC(=O)c2cc(-c3cc(OC)c(OC)c(OC)c3)nc3ccc(F)cc23)c1,active
8,CCOC(=O)c1cccc(NC(=O)CNC(=O)c2cc(-c3cc(OC)c(OC)c(OC)c3)nc3ccc(C)cc23)c1,active
9,COc1ccc2nc(-c3cc(OC)c(OC)c(OC)c3)cc(C(=O)Nc3cccc(C(C)=O)c3)c2c1,inactive
10,COc1ccc2nc(-c3cc(OC)c(OC)c(OC)c3)cc(C(=O)NCC(=O)Nc3ccc(C(C)=O)cc3)c2c1,active
11,COc1ccc2c(c1OC)C(=O)N1c3ccccc3C(=O)N(Cc3ccc(C)cc3)C21 (stereo not drawn),inactive
12,COc1ccc2c(c1OC)C(=O)N1c3ccccc3C(=O)N(Cc3cccc(Cl)c3Cl)C21 (stereo not drawn),inactive
13,CCOC(=O)c1cccc(NC(=O)CNC(=O)c2cc(-c3cc(OC)c(OC)c(OC)c3)nc3ccc(Br)cc23)c1,active
14,COc1cc(-c2cc(C(=O)Nc3cccc(C(C)=O)c3)c3ccc(Cl)cc3n2)cc(OC)c1OC,inactive
15,CCOC(=O)c1cccc(NC(=O)c2cc(-c3cc(OC)c(OC)c(OC)c3)nc3ccc(C)cc23)c1,active
16,COc1cc(-c2cc(C(=O)NCC(=O)Nc3cccc(C(C)=O)c3)c3cccc(Cl)c3n2)cc(OC)c1OC,active
17,COc1cc(-c2cc(C(=O)NCC(=O)Nc3cccc(C(C)=O)c3)c3ccccc3n2)cc(OC)c1OC,active
18,COc1cc(-c2cc(C(=O)NCC(=O)Nc3ccc(C(C)=O)cc3)c3cc(C)ccc3n2)cc(OC)c1OC,active
